Laboratory results reported in PubChem BioAssay AID1159580 (chemical genetic matrix, 2015).
Out of some 5,500 compounds screened, about 2,000 (36%) were called active. Roughly 18% stayed inconclusive and do not appear here. No stated cut-off is given here; in the data, active means normalized growth mostly below about 0.91 (no sharp cut-off); inconclusive means no clear call, values can overlap the other calls; inactive means mostly above about 0.92. The list shows a part of the results.

Assay: chemical genetic growth profiling, strain panel (AID 1159580);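 further: tested at 20 µM; growth read once vehicle control cultures reached saturation at 30 °C; 1 = growth at the plate median or of vehicle wells; lower values mean less growth of the strain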
Conditions: S. cerevisiae deletion strains, growth OD

Measured: normalized growth

O=C(CNC(=O)c1ccc(Cl)cc1)NO
inactive: locus YAL021C, strain ccr4, hits give low values 1.01 | locus YAL026C, strain drs2, hits give low values 1.01 | locus YAL030W, strain snc1, hits give low values 1.01 | locus YBL061C, strain skt5, hits give low values 1.01 | locus YBR009C, strain hhf1, hits give low values 1.01 | locus YBR023C, strain chs3, hits give low values 1.02 | locus YBR171W, strain sec66, hits give low values 1.02 | locus YBR231C, strain swc5, hits give low values 1.01 | locus YBR279W, strain paf1, hits give low values 1.01 | locus YCL011C, strain gbp2, hits give low values 1.01 | locus YCL016C, strain dcc1, hits give low values 1.02 | locus YCL061C, strain MRC1, hits give low values 1 | locus YCL069W, strain vba3, hits give low values 1.01 | locus YCR088W, strain abp1, hits give low values 1.01 | locus YDL005C, strain med2, hits give low values 1.02 | locus YDL040C, strain nat1, hits give low values 1.01 | locus YDR001C, strain nth1, hits give low values 1 | locus YDR069C, strain doa4, hits give low values 1.01 | locus YDR137W, strain rgp1, hits give low values 1.03 | locus YDR159W, strain sac3, hits give low values 1.01 | locus YDR195W, strain ref2 0.972 | locus YDR297W, strain sur2, hits give low values 1.04 | locus YDR334W, strain swr1, hits give low values 1.02 | locus YDR335W, strain msn5, hits give low values 1.02 | locus YDR392W, strain spt3, hits give low values 1 | locus YEL003W, strain gim4, hits give low values 1.01 | locus YEL037C, strain rad23, hits give low values 1.04 | locus YEL061C, strain CIN8 (second series), hits give low values 1.01 | locus YER015W, strain faa2, hits give low values 1.01 | locus YER016W, strain bim1, hits give low values 1.02 | locus YER111C, strain swi4, hits give low values 1.01 | locus YER155C, strain BEM2 (second series), hits give low values 1.03 | locus YFR010W, strain ubp6, hits give low values 1.02 | locus YGL167C, strain pmr1, hits give low values 1.01 | locus YGL173C, strain kem1, hits give low values 1.02 | locus YGL227W, strain vid30, hits give low values 1.01 | locus YGL240W, strain doc1, hits give low values 1.01 | locus YGL253W, strain hxk2, hits give low values 1.01 | locus YHR013C, strain ard1, hits give low values 1.04 | locus YHR027C, strain rpn1, hits give low values 1.01 | locus YHR030C, strain SLT2, hits give low values 1.02 | locus YHR079C, strain IRE1, hits give low values 1.03 | locus YHR142W, strain chs7, hits give low values 0.997 | locus YJL092W, strain hpr5, hits give low values 1.01 | locus YJL095W, strain BCK1 (second series), hits give low values 1 | locus YJL095W, strain BCK1, hits give low values 1.06 | locus YJL115W, strain asf1, hits give low values 1.02 | locus YJL129C, strain trk1, hits give low values 1.03 | locus YJL154C, strain vps35, hits give low values 1.02 | locus YJL164C, strain tpk1, hits give low values 1.01 | locus YJL166W, strain qcr8, hits give low values 1.01 | locus YJL187C, strain SWE1, hits give low values 1.01 | locus YJR066W, strain TOR1, hits give low values 0.941 | locus YKL160W, strain elf1, hits give low values 1.01 | locus YKR026C, strain gcn3, hits give low values 0.992 | locus YKR091W, strain srl3, hits give low values 1.01 | locus YLL001W, strain dnm1, hits give low values 1.03 | locus YLL026W, hits give low values 1.01 | locus YLL041C, strain sdh2, hits give low values 1.02 | locus YLR027C, strain aat2, hits give low values 1.01 | locus YLR113W, strain HOG1, hits give low values 1.04 | locus YLR221C, strain rsa3, hits give low values 1.01 | locus YLR258W, strain gsy2, hits give low values 1.02 | locus YLR262C, strain YPT6 (second series), hits give low values 1.03 | locus YLR320W, strain mms22, hits give low values 1.01 | locus YLR342W, strain FKS1, hits give low values 1.01 | locus YLR357W, strain rsc2, hits give low values 1.02 | locus YLR370C, strain arc18, hits give low values 1.01 | locus YLR384C, strain iki3, hits give low values 1.02 | locus YML120C, strain ndi1, hits give low values 1.01 | locus YMR058W, strain fet3, hits give low values 1.01 | locus YMR125W, strain sto1, hits give low values 1.01 | locus YMR129W, hits give low values 1.01 | locus YMR205C, strain PFK2, hits give low values 1.01 | locus YMR231W, strain pep5, hits give low values 1.02 | locus YNL071W, strain lat1, hits give low values 1.02 | locus YNL183C, strain NPR1, hits give low values 0.951 | locus YNL209W, strain ssb2, hits give low values 1.02 | locus YNL248C, strain rpa49, hits give low values 1.01 | locus YNL322C, strain KRE1 (second series), hits give low values 1.01 | locus YNR049C, strain mso1, hits give low values 1.01 | locus YOR001W, strain rrp6, hits give low values 1.02 | locus YOR070C, strain gyp1, hits give low values 1.02 | locus YOR080W, strain dia2, hits give low values 1.01 | locus YOR083W, strain WHI5, hits give low values 1.01 | locus YOR106W, strain vam3, hits give low values 1.02 | locus YOR231W, strain MKK1, hits give low values 1.01 | locus YOR265W, strain rbl2, hits give low values 1.01 | locus YOR270C, strain vph1, hits give low values 1.05 | locus YOR290C, strain snf2, hits give low values 1.03 | locus YPL051W, strain arl3, hits give low values 1.01 | locus YPL078C, strain atp4, hits give low values 1.01 | locus YPL106C, strain sse1, hits give low values 1.04 | locus YPL240C, strain hsp82, hits give low values 1.02 | locus YPL256C, strain CLN2, hits give low values 0.997
